Data as given in the supplement of paper PMC7366291.
Where a name gives a salt, the structure may show the parent alone. ± gives the standard deviation of the averaged measurements.

These compounds were tested on Danio rerio Tg(wt1b:EGFP) embryo, pronephros (assay: fraction of imaged embryos annotated as normal kidney; higher = less nephrotoxic; extreme values may be limits of the assay). Details: 25 µM; exposure: 24-48 hpf.
Method in brief: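 The value given is the share of embryos in each treatment scored as having a normal kidney. To obtain it, dechorionated Tg(wt1b:EGFP) zebrafish embryos were treated from 24 to 48 hpf at 28.5°C with 25 μM compound in 0.5% DMSO, in 5 mM HEPES-buffered E3 with 0.003% PTU. Pronephroi were imaged by widefield fluorescence (470 nm, 10 z-slices), and every embryo was annotated by hand from maximum projections.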

Point of comparison: Cc1cc(CC(=O)O)n(C)c1C(=O)c1ccc(Cl)cc1 [Zomepirac sodium salt], “fraction of imaged embryos annotated as normal kidney” value 0.273. Against it:
- Nc1ccccc1S(N)(=O)=O [2-Aminobenzenesulfonamide] — higher, 0.917
- CN1CCC(OC(c2ccccc2)c2ccccc2)CC1 [Diphenylpyraline hydrochloride] — higher, 1
- CCCCC[C@H](O)/C=C/[C@@H]1[C@@H](C/C=C\CCCC(=O)O)[C@@H](O)C[C@H]1O [Dinoprost trometamol] — higher, 0.833
- O=C1C(CC[S+]([O-])c2ccccc2)C(=O)N(c2ccccc2)N1c1ccccc1 (stereo unspecified) [Sulfinpyrazone] — higher, 0.833
- C#C[C@]1(O)CC[C@H]2[C@@H]3CCc4cc(O)ccc4[C@H]3CC[C@@]21C [Ethinylestradiol] — higher, 0.667
- Cc1c(N)c(=O)n(-c2ccccc2)n1C [Ampyrone] — higher, 0.917
- C[C@H](CS)C(=O)N1CCC[C@H]1C(=O)O [Captopril] — higher, 1
- Cc1onc(-c2ccccc2Cl)c1C(=O)N[C@@H]1C(=O)N2[C@@H]1SC(C)(C)[C@@H]2C(=O)O [Cloxacillin sodium salt] — higher, 0.833
- O=C1CN2Cc3c(ccc(Cl)c3Cl)N=C2N1 [Anagrelide] — higher, 0.917
- CCn1cc(C(=O)O)c(=O)c2cc(F)c(N3CCNCC3)nc21 [Enoxacin] — higher, 0.727
- NS(=O)(=O)c1cc2c(cc1Cl)NC(CC1CCCC1)NS2(=O)=O (stereo unspecified) [Cyclopenthiazide] — higher, 1
- CC(=O)S[C@@H]1CC2=CC(=O)CC[C@]2(C)[C@H]2CC[C@@]3(C)[C@@H](CC[C@@]34CCC(=O)O4)[C@H]12 [Spironolactone] — higher, 1
- NC[C@@H]1O[C@@H](O[C@H]2[C@H](O)[C@@H](O[C@H]3O[C@H](CO)[C@@H](O)[C@H](N)[C@H]3O)[C@H](N)C[C@@H]2N)[C@@H](O)[C@H](O)[C@H]1O [Kanamycin A sulfate] — higher, 0.667
- COC1=CC(=O)C[C@@H](C)[C@]12Oc1c(Cl)c(OC)cc(OC)c1C2=O [Griseofulvin] — higher, 0.917
- Cc1c(-c2ccccc2)oc2c(C(=O)OCCN3CCCCC3)cccc2c1=O [Flavoxate hydrochloride] — higher, 0.75
- CC(C)N1CCN(c2ccc(OCC3COC(Cn4cncn4)(c4ccc(Cl)cc4Cl)O3)cc2)CC1 (stereo unspecified) [Terconazole] — higher, 1
- CN(C)CCN(Cc1cccs1)c1ccccn1 [Methapyrilene hydrochloride] — higher, 0.917
- NC12CC3CC(CC(C3)C1)C2 [Adamantamine fumarate] — higher, 0.917
- O=C(NCCN1CCOCC1)c1ccc(Cl)cc1 [Moclobemide] — higher, 0.833
- CCCCC1C(=O)N(c2ccccc2)N(c2ccccc2)C1=O [Phenylbutazone] — lower, 0
- CC(C)NCC(O)c1ccc(O)c(O)c1 (single isomer, unassigned; (+)) [(+)-Isoproterenol (+)-bitartrate salt] — higher, 0.833
- CCCCCNC(=N)N/N=C/c1c[nH]c2ccc(OC)cc12 [Tegaserod maleate] — higher, 0.7
- C[C@H]1C[C@H]2[C@@H]3CCC4=CC(=O)C=C[C@]4(C)[C@@]3(F)[C@@H](O)C[C@]2(C)[C@@]1(O)C(=O)CO [Betamethasone] — higher, 0.583
- Cc1c(O)c(=O)n(-c2ccccc2)n1C [Antipyrine, 4-hydroxy] — higher, 0.583
- NS(=O)(=O)c1cc(Cl)c(Cl)c(S(N)(=O)=O)c1 [Dichlorphenamide] — higher, 0.727
- C#CCN(C)CCCOc1ccc(Cl)cc1Cl [Clorgyline hydrochloride] — higher, 1

What follows are compounds tested on Danio rerio Tg(wt1b:EGFP) embryo, pronephros (assay: pronephric angle neck segment to proximal convoluted tubule (mean of left and right), fold change vs DMSO control; higher = larger pronephric angle). Details: 25 µM; exposure: 24-48 hpf.
Method in brief: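 Using a Fiji macro, distances and angles were calculated from 16 reference points set by hand on maximum projections of pronephroi imaged dorsally (470 nm, 10 z-slices) in agarose-filled 96-well plates. The dechorionated Tg(wt1b:EGFP) zebrafish embryos had received 25 μM compound in 0.5% DMSO in HEPES-buffered E3 with 0.003% PTU from 24 to 48 hpf at 28.5°C. Values more than 2 SD from a feature's mean were excluded. Each feature appears as a fold change over the mean of DMSO-treated embryos from the same day.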

Point of comparison: C[C@H](CS)C(=O)N1CCC[C@H]1C(=O)O [Captopril], “pronephric angle neck segment” value 1.02 ± 0.09. Against it:
- O=C(O)c1cc(/N=N/c2ccc(S(=O)(=O)Nc3ccccn3)cc2)ccc1O [Sulfasalazine] — within error, 0.999 ± 0.034
- CN[C@@H]1[C@H](O)[C@H](NC)[C@H]2O[C@@]3(O)C(=O)C[C@@H](C)O[C@H]3O[C@@H]2[C@H]1O [Spectinomycin dihydrochloride] — within error, 0.9719 ± 0.0052
- CCCC(=O)Nc1ncnc2c1ncn2[C@@H]1O[C@@H]2COP(=O)(O)O[C@H]2[C@H]1OC(=O)CCC [Bucladesine sodium salt] — within error, 0.9351 ± 0.0021
- CN(C/C=C/C#CC(C)(C)C)Cc1cccc2ccccc12 [Terbinafine] — within error, 1.01 ± 0.025
- Cc1ccc(S(=O)(=O)NC(=O)NN2CC3CCCC3C2)cc1 (stereo unspecified) [Gliclazide] — within error, 0.982 ± 0.011
- COc1nc(N)nc2c1ncn2[C@@H]1O[C@H](CO)[C@@H](O)[C@@H]1O [Nelarabine] — within error, 0.984 ± 0.073
- CC(C)NCC(O)c1cc(O)cc(O)c1 (stereo unspecified) [Metaproterenol sulfate, orciprenaline sulfate] — within error, 1.08 ± 0.07
- C[N+]1(C)CCC(OC(=O)C(O)(c2ccccc2)C2CCCC2)C1 (stereo unspecified) [Glycopyrrolate] — within error, 1.06 ± 0.028
- CCCCC1C(=O)N(c2ccccc2)N(c2ccc(O)cc2)C1=O (stereo unspecified) [Oxyphenbutazone] — within error, 0.998 ± 0.06
- CCCCOc1ccc(C(=O)CCN2CCCCC2)cc1 [Dyclonine hydrochloride] — within error, 1.004 ± 0.0035
- Cc1cn([C@H]2C[C@H](N=[N+]=[N-])[C@@H](CO)O2)c(=O)[nH]c1=O [Zidovudine, AZT] — within error, 0.991 ± 0.018
- COC(=O)Nc1nc2cc(C(=O)c3ccc(F)cc3)ccc2[nH]1 [Flubendazol] — within error, 1.11 ± 0.15
- Cc1cc(CC(=O)O)n(C)c1C(=O)c1ccc(Cl)cc1 [Zomepirac sodium salt] — higher, 1.23 ± 0.062
- Nc1ccccc1S(N)(=O)=O [2-Aminobenzenesulfonamide] — within error, 1.052 ± 0.00059
- CN1CCC(OC(c2ccccc2)c2ccccc2)CC1 [Diphenylpyraline hydrochloride] — within error, 0.963 ± 0.035
- CCCCC[C@H](O)/C=C/[C@@H]1[C@@H](C/C=C\CCCC(=O)O)[C@@H](O)C[C@H]1O [Dinoprost trometamol] — within error, 0.975 ± 0.043
- O=C1C(CC[S+]([O-])c2ccccc2)C(=O)N(c2ccccc2)N1c1ccccc1 (stereo unspecified) [Sulfinpyrazone] — within error, 1 ± 0.012
- C#C[C@]1(O)CC[C@H]2[C@@H]3CCc4cc(O)ccc4[C@H]3CC[C@@]21C [Ethinylestradiol] — higher, 1.3 ± 0.015
- Cc1c(N)c(=O)n(-c2ccccc2)n1C [Ampyrone] — within error, 0.97 ± 0.0034
- Cc1onc(-c2ccccc2Cl)c1C(=O)N[C@@H]1C(=O)N2[C@@H]1SC(C)(C)[C@@H]2C(=O)O [Cloxacillin sodium salt] — within error, 1 ± 0.035
- O=C1CN2Cc3c(ccc(Cl)c3Cl)N=C2N1 [Anagrelide] — within error, 0.988 ± 0.027
- CCn1cc(C(=O)O)c(=O)c2cc(F)c(N3CCNCC3)nc21 [Enoxacin] — within error, 1.06 ± 0.017
- NS(=O)(=O)c1cc2c(cc1Cl)NC(CC1CCCC1)NS2(=O)=O (stereo unspecified) [Cyclopenthiazide] — within error, 1 ± 0.012
- CC(=O)S[C@@H]1CC2=CC(=O)CC[C@]2(C)[C@H]2CC[C@@]3(C)[C@@H](CC[C@@]34CCC(=O)O4)[C@H]12 [Spironolactone] — within error, 0.986 ± 0.036
- NC[C@@H]1O[C@@H](O[C@H]2[C@H](O)[C@@H](O[C@H]3O[C@H](CO)[C@@H](O)[C@H](N)[C@H]3O)[C@H](N)C[C@@H]2N)[C@@H](O)[C@H](O)[C@H]1O [Kanamycin A sulfate] — within error, 1.01 ± 0.052
- COC1=CC(=O)C[C@@H](C)[C@]12Oc1c(Cl)c(OC)cc(OC)c1C2=O [Griseofulvin] — within error, 0.947 ± 0.01
- Cc1c(-c2ccccc2)oc2c(C(=O)OCCN3CCCCC3)cccc2c1=O [Flavoxate hydrochloride] — within error, 1.06 ± 0.02
- CC(C)N1CCN(c2ccc(OCC3COC(Cn4cncn4)(c4ccc(Cl)cc4Cl)O3)cc2)CC1 (stereo unspecified) [Terconazole] — within error, 0.948 ± 0.017
- CN(C)CCN(Cc1cccs1)c1ccccn1 [Methapyrilene hydrochloride] — within error, 0.9838 ± 0.0071
- NC12CC3CC(CC(C3)C1)C2 [Adamantamine fumarate] — within error, 1.03 ± 0.013
- O=C(NCCN1CCOCC1)c1ccc(Cl)cc1 [Moclobemide] — within error, 0.969 ± 0.011
- CCCCC1C(=O)N(c2ccccc2)N(c2ccccc2)C1=O [Phenylbutazone] — higher, 1.67 ± 0.032
- CC(C)NCC(O)c1ccc(O)c(O)c1 (single isomer, unassigned; (+)) [(+)-Isoproterenol (+)-bitartrate salt] — within error, 1 ± 0.015
- CCCCCNC(=N)N/N=C/c1c[nH]c2ccc(OC)cc12 [Tegaserod maleate] — within error, 0.963 ± 0.048
- C[C@H]1C[C@H]2[C@@H]3CCC4=CC(=O)C=C[C@]4(C)[C@@]3(F)[C@@H](O)C[C@]2(C)[C@@]1(O)C(=O)CO [Betamethasone] — within error, 1.04 ± 0.053
- Cc1c(O)c(=O)n(-c2ccccc2)n1C [Antipyrine, 4-hydroxy] — within error, 1.03 ± 0.028
- NS(=O)(=O)c1cc(Cl)c(Cl)c(S(N)(=O)=O)c1 [Dichlorphenamide] — within error, 0.941 ± 0.041
- C#CCN(C)CCCOc1ccc(Cl)cc1Cl [Clorgyline hydrochloride] — within error, 0.984 ± 0.047
